Source: PubChem BioAssay (National Center for Advancing Translational Sciences (NCATS))
JMJD2A Tudor inh – blocks the human JMJD2A Tudor domain; O75164; AlphaScreen JMJD2A-Tudor / H3K4me3 peptide binding; Potency, µM (top dose mostly 114 µM), most hits filed as inhibitors; 390,000 compounds, 4.4% hits; AID 504339; note: nearly all actives have a fitted effect of over 50% in size
Target sequence (O75164 whole entry, looked up, the tested form may be a part): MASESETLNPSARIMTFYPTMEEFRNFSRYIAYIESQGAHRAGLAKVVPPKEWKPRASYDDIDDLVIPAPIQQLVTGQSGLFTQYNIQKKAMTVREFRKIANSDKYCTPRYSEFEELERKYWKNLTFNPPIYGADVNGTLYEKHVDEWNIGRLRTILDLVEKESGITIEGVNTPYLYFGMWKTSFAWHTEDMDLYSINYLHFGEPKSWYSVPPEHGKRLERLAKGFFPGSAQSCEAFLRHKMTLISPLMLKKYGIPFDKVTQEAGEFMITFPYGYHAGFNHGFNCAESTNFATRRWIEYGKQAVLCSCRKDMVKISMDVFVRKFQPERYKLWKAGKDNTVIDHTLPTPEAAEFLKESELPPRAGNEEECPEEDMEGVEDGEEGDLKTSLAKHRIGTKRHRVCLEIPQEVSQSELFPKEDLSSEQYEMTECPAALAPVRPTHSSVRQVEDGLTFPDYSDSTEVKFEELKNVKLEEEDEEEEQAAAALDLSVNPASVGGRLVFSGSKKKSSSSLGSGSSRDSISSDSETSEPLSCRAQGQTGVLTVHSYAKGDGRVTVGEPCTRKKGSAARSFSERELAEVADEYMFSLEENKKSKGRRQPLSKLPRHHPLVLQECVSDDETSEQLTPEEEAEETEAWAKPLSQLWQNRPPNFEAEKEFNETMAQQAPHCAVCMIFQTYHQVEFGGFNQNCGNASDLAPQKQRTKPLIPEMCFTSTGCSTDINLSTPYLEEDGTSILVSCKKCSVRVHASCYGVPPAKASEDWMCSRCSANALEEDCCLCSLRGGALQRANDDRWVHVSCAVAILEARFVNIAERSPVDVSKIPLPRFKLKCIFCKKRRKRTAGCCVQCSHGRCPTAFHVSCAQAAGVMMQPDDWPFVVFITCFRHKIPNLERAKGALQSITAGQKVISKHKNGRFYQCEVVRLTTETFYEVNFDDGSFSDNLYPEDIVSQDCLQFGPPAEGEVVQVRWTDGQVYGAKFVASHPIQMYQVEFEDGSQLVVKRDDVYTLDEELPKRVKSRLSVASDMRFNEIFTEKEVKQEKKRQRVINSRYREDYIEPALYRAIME
BAZ2B block – BAZ2B (human) inhibition; Q9UIF8; AlphaScreen BAZ2B-H3K14Ac peptide displacement; Potency, µM (titrated, usually from 114 µM), hits mostly inhibitors; 360,000 compounds, 4.4% hits; AID 504333; note: nearly all actives have a fitted effect of over 60% in size
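BAZ2B 50 nM plus b-H3(5-23)K14Ac 50 nM, PBS pH 7.4/0.01% Tween-20, 30 min RT; compound added (max 110 uM), 30 min RT; streptavidin donor/Ni-chelate acceptor beads 10 ug/mL final, 20 min dark; AlphaScreen read.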
HP1b chromo inh – HP1-beta chromodomain-methylated histone interaction inhibition. P83916. AlphaScreen HP1-beta / biotin-H3K9me3 peptide binding. Potency, µM (series often up to 114 µM), hits mostly inhibitors. 390,000 compounds, 0.56% hits; note: nearly all actives have a fitted effect of over 70% in size
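Compound inhibition of the preformed complex between 50 nM HP1-beta and 50 nM biotinylated H3K9me3 peptide was read by AlphaScreen. Buffer was PBS pH 7.4 with 0.01% Tween-20. Incubations ran 30 min at room temperature, with 10 ug/mL donor/acceptor beads.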
PLK1 PBD block – inhibitors of human PLK1 polo-box domain binding. P53350. Plk1 PBD binding of FITC phosphopeptide, fluorescence polarization. Potency, µM, hits mostly inhibitors. 360,000 compounds, 2.8% hits; note: series mostly up to about 57 µM; nearly all actives have a fitted effect of over 65% in size
G9a block – blocks human histone lysine methyltransferase G9a. Q96KQ7. G9a H3K9 monomethylation, AlphaScreen, 2 h. Potency, µM (highest dose often 102 µM), actives largely listed as inhibitors. 350,000 compounds, 8.8% hits. AID 504332; note: nearly all actives have a fitted effect of over 75% in size
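Quantitative HTS format: methyltransferase activity on a biotin-tagged H3K9 peptide is measured by AlphaScreen, using a rabbit anti-monomethyl-H3K9 antibody with streptavidin donor and anti-IgG acceptor beads. Final levels are 20 nM enzyme, 500 nM peptide, 20 uM SAM; 2 h RT.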
Sfp PPTase inh – blocks B. subtilis Sfp PPTase activity | Potency, µM, hits mostly inhibitors | Q9F4F7 | Biochemical Sfp PPTase activity, qHTS | AID 1490 | 310,000 compounds, 3.5% hits;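 note: the enzyme is Sfp with the accession as filed and its product quenches rhodamine fluorescence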
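With Hepes-Na pH 7.6 buffer containing 10 mM MgCl2, Sfp (15 nM) modified BHQ-2-YbbR (12.5 uM) using rhodamine-CoA (5 uM). Two reads 30 minutes apart at 525/598 nm yielded each well's rate.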
Large screens that a line does not name were inactive. In the library only some 12% were active in any assay of this set; here they are far more common. Calls come from the whole dose curve; as a rule, active = well fitted curve in the direction sought with a large enough effect; inconclusive = small, poorly fitted or top-dose-only effect, or another doubt; inactive = no such curve, though single readings can be large; an effect the other way counts as inactive or inconclusive.

CCN(CC)CCNC(=O)CSc1nc2nc(C)c(Cc3ccccc3)c(C)n2n1	none (no result: PLK1 PBD block, Sfp PPTase inh)
O=C(CN1CCN(c2ccc(F)cc2)CC1)Nc1ccc2c(c1)OCCO2	none
CCOC(=O)c1c(NC(=O)c2ccc(OCC)c(Br)c2)sc2c1CCCC2	none (no result: PLK1 PBD block, Sfp PPTase inh)
O=C1C2C3C=CC(CC3)C2C(=O)N1c1ccc([N+](=O)[O-])cc1 (stereo not given)	G9a block 32µM
c1ccc2c(c1)ncn2CCCCOc1ccc2c(c1)CCC2	JMJD2A Tudor inh 2.8µM, BAZ2B block 28µM, HP1b chromo inh 71µM, G9a block 8.9µM, Sfp PPTase inh 32µM
O=C1c2ccccc2C(Nc2ccc3c(c2)OCCO3)N1Cc1ccc2c(c1)OCO2 (stereo not given)	JMJD2A Tudor inh 40µM, BAZ2B block 35µM, G9a block inconclusive
N#C/C(C(N)=O)=C1/CCCN1Cc1ccccc1	none (no result: BAZ2B block, G9a block, Sfp PPTase inh)
O=C(CCCN1C(=O)/C(=C\c2cccs2)SC1=S)NNC(=O)c1ccncc1	JMJD2A Tudor inh 50µM, BAZ2B block inconclusive
CCOc1ccc(C2/C(=C(\O)c3ccc4c(c3)OCCO4)C(=O)C(=O)N2CCN2CCOCC2)cc1OCC (stereo not given)	G9a block inconclusive
OCC1(Cc2ccccc2)CCN(Cc2ccccn2)CC1	none (no result: G9a block)
COc1ccc(OCC(O)CNCCOc2ccccc2OC)c(C(C)(C)C)c1 (stereo not given)	JMJD2A Tudor inh 22µM, BAZ2B block 50µM, PLK1 PBD block inconclusive, G9a block inconclusive, Sfp PPTase inh inconclusive
Cc1cc(C)c(-c2c(O)c3cccc4c3n(c2=O)CCC4)c(C)c1	none
COc1cccc(C(=O)NC(=S)Nc2cccnc2)c1	JMJD2A Tudor inh inconclusive, G9a block inconclusive
CC(C)OC(=O)c1c(-c2ccccc2)c(-c2ccccc2)nn(C)c1=O	G9a block inconclusive (no result: PLK1 PBD block, Sfp PPTase inh)
CCOC(=O)CSc1cn2c(n1)CCC2	G9a block 10µM, Sfp PPTase inh 40µM
O=c1c2c(nc3n1CCCCC3)sc1c(O)c(Br)ccc12	G9a block 1.8µM
Cc1c(Cc2ccccc2)c(=O)oc2c(O)c(O)ccc12	JMJD2A Tudor inh 44.7µM, BAZ2B block 39.8µM, HP1b chromo inh inconclusive, G9a block 3.98µM
Cc1cccc(OC(C)C(=O)Nc2nc(-c3ccncc3)cs2)c1 (stereo not given)	PLK1 PBD block inconclusive, G9a block 35.5µM (no result: Sfp PPTase inh)
O=C(N/N=C/c1ccncc1)c1ccccn1	BAZ2B block 50µM, G9a block 2µM, Sfp PPTase inh inconclusive
CC(C)=CCc1c(O)cc2occ(-c3ccc4c(c3)OCO4)c(=O)c2c1O	none (no result: JMJD2A Tudor inh, BAZ2B block, HP1b chromo inh, PLK1 PBD block)
O=C(NC(=S)Nc1ncccn1)c1ccccc1Cl	JMJD2A Tudor inh inconclusive, G9a block 79µM, Sfp PPTase inh 32µM
S=C1Nc2ccccc2Sc2ccc(Cl)cc21	PLK1 PBD block 24µM, G9a block inconclusive, Sfp PPTase inh inconclusive
Cc1ccccc1N=Nc1c(O)n(C)c2ccccc12	PLK1 PBD block inconclusive, G9a block 7.94µM
COC(=O)CSc1nc2nc(C)c(Br)cc2[nH]1	G9a block 7.94µM
Cn1nnnc1Sc1ncnc2scc(-c3ccccc3C#N)c12	none (no result: BAZ2B block, HP1b chromo inh, PLK1 PBD block, G9a block, Sfp PPTase inh)
CCc1c(C)sc(NC(=O)c2noc(C)c2[N+](=O)[O-])c1C#N	PLK1 PBD block 34µM, G9a block 40µM, Sfp PPTase inh 50µM
COc1cccc(NC(=O)N2CCN3CCCCC3C2)c1 (stereo not given)	none (no result: PLK1 PBD block, Sfp PPTase inh)
CC1=C(C(=O)N2CCN(c3ccccc3)CC2)C2(CCCCC2)OC1=O	none (no result: PLK1 PBD block, Sfp PPTase inh)
O=C(NNC(=S)NC(=O)c1cccnc1)c1ccc(F)cc1	none (no result: G9a block)
O=[N+]([O-])c1ccc2ncnc(N3CCN(Cc4ccc5c(c4)OCO5)CC3)c2c1	JMJD2A Tudor inh inconclusive, BAZ2B block 40µM (no result: G9a block)
C/C(=N\NC(=O)c1cccc(S(=O)(=O)N2CCCC2)c1)c1ccc(C)cc1	none (no result: Sfp PPTase inh)
COc1cc(/C=N/NC(=O)c2ccc([N+](=O)[O-])cc2Cl)cc(Br)c1O	G9a block 44.7µM
CC(=O)Oc1ccc2c(c1)CCC1C2CC[C@@]2(C)C1CC(OC(C)=O)C2OC(C)=O (stereo not given in full)	none (no result: JMJD2A Tudor inh, BAZ2B block, HP1b chromo inh, PLK1 PBD block, G9a block)
O=C(NNC(=O)C12CC3CC(CC(C3)C1)C2)c1ccncc1	G9a block 40µM
Cc1ccccc1CNCCSc1nnnn1-c1ccccc1	none (no result: PLK1 PBD block, Sfp PPTase inh)
COc1ccccc1CN1CCC2(CC1)CCN(C(=O)c1cc(C(F)(F)F)cc(C(F)(F)F)c1)CC2	none (no result: JMJD2A Tudor inh, BAZ2B block, HP1b chromo inh, PLK1 PBD block)
Cc1ccccc1OC(C)C(=O)Nc1cccnc1 (stereo not given)	none
CCCn1c(-c2ccc(F)cc2)nc2c(NC(C)CN(C)C)nc(C)nc21 (stereo not given)	none (no result: JMJD2A Tudor inh, BAZ2B block, HP1b chromo inh, PLK1 PBD block, G9a block)
Fc1ccccc1OCCn1c(=S)[nH]c2ccccc21	JMJD2A Tudor inh inconclusive, PLK1 PBD block inconclusive, G9a block 7.1µM
Cc1cc(N/N=C/c2ccccc2)nc(N)n1	G9a block inconclusive
CCc1nc2nc(C)c(NS(=O)(=O)c3ccc(F)cc3)c(=O)n2[nH]1	G9a block 25µM
O=C1c2ccccc2C(=Nc2ccccc2)C1c1cccc(Br)c1 (stereo not given)	HP1b chromo inh inconclusive
Cc1ccc(SCCC(=O)NC(C)C)cc1	none
CCOC(=O)c1c(C)[nH]c(C(=O)COC(=O)c2ccc(F)c(S(=O)(=O)N3CCOCC3)c2)c1C	PLK1 PBD block 27µM
Cc1cc(C)c2c(N)c(C(=O)N3CCCCCC3)sc2n1	JMJD2A Tudor inh 35µM, BAZ2B block inconclusive, PLK1 PBD block inconclusive, G9a block inconclusive, Sfp PPTase inh 35µM
CCOc1cc(N2CCOCC2)c(OCC)cc1NC(=O)Cc1ccccc1OC	JMJD2A Tudor inh inconclusive, BAZ2B block 45µM, HP1b chromo inh inconclusive, G9a block inconclusive
